Screening results as filed in PubChem.
FBPA coupling cs – counter-screen for Giardia aldolase inhibitors: coupling enzyme system. coupling enzyme system counterscreen, AmpLite Red fluorescence. activity change, negative = inhibition, % at 58.2 µM, hits read low. 290,000 tested, 0.67% active. AID 2472; in the data active means activity change below about -30%
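Counterscreen of the coupled detection system alone, without aldolase: glyceraldehyde-3-phosphate coupling enzymes plus AmpLite Red readout. Compounds at 57.5 uM final, 10 min RT preincubation, 20 min RT reaction, fluorescence 525/598 nm.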
ALDH1A1 block – blocks purified human ALDH1A1 activity; P00352; Purified ALDH1A1, NADH fluorescence, propionaldehyde substrate; Potency, µM (doses to about 75.3 µM), usual class: inhibitors; 220,000 tested, 7.3% active; AID 1030; active means well fitted inhibition curve with a large enough effect, not every such curve was filed as active; inconclusive means small, poorly fitted or top-dose-only effect, or another doubt; inactive means no such curve, though single readings can be large or run the other way
Target sequence (P00352 whole entry, looked up): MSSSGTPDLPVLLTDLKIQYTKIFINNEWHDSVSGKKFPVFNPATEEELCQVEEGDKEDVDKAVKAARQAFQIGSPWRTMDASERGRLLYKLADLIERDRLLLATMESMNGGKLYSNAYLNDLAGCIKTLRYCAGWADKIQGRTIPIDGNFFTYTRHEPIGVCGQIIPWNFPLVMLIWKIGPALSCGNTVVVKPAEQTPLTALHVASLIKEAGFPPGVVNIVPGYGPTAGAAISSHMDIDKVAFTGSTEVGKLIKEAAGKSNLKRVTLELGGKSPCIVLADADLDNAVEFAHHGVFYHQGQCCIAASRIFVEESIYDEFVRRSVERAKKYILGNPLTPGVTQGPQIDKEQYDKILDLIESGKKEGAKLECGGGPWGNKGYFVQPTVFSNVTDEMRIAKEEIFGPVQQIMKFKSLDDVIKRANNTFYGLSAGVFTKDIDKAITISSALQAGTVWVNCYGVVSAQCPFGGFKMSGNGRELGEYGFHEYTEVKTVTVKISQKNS
Sfp PPTase inh – blocks B. subtilis Sfp PPTase activity; Biochemical Sfp PPTase activity, qHTS; Potency, µM, actives largely listed as inhibitors; 310,000 tested, 3.5% active; Q9F4F7;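 further: the enzyme is Sfp with the accession as filed and its product quenches rhodamine fluorescence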
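Step 1, compound plus 15 nM Sfp-PPTase, 15 min, room temperature. Step 2, add rhodamine-CoA (5 uM) and BHQ-2-YbbR (12.5 uM). Step 3, read 525/598 nm fluorescence at 0 and 30 min.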
GoLoco inh red – blocks human Gai1 binding to RGS12 GoLoco peptide, red readout; P63096; Gai1:RGS12 GoLoco peptide FP, rhodamine, 10 min; Potency, µM (titrated, usually from 61.6 µM), usual class: inhibitors; 230,000 tested, 0.44% active; AID 880; active means well fitted inhibition curve with a large enough effect, not every such curve was filed as active; inactive means no such curve, though single readings can be large or run the other way; further: nearly all actives have a fitted effect of over 30% in size
KDM4E inh – JMJD2E (human) inhibition; B2RXH2; JMJD2E catalytic domain, FDH-coupled NADH fluorescence (FDH is formaldehyde dehydrogenase); Potency, µM (series often up to 57.1 µM), hits mostly inhibitors; 230,000 tested, 1.6% active; AID 2147; active means well fitted inhibition curve with a large enough effect, not every such curve was filed as active; inconclusive means small, poorly fitted or top-dose-only effect, or another doubt; inactive means no such curve, though single readings can be large or run the other way; further: nearly all actives have a fitted effect of over 50% in size
NPSR antag – neuropeptide S receptor (human) antagonism, cAMP; CHO-NPSR cells, cAMP TR-FRET, antagonist mode; Potency, µM (titrated, usually from 38.3 µM), usual class: inhibitors; 220,000 tested, 1% active; AID 1461; further: nearly all actives have a fitted effect of over 50% in size
Of the large screens only hits and unclear results are named; the others gave an inactive call; ! = repeats disagree. Most compounds without a hit are left out; they make up all but 8.5% or so of the library. Unless noted, the call rests on the fitted dose curve; in most records, active means well fitted curve in the direction sought with a large enough effect; inconclusive means small, poorly fitted or top-dose-only effect, or another doubt; inactive means no such curve, though single readings can be large; an effect the other way counts as inactive or inconclusive.

CCCCN(CC(=O)NC1CCCC1)C(=O)C(=O)Nc1ccc2c(c1)OCCO2	none (no result: ALDH1A1 block, GoLoco inh red, KDM4E inh, NPSR antag)
CCC(=O)OCCn1c(=O)c2cc3c(=O)n(CCOC(=O)CC)c(=O)c3cc2c1=O	none
O=[N+]([O-])c1c(Nc2ccc(O)cc2)cc(Cl)c2nonc12	Sfp PPTase inh 50µM (no result: ALDH1A1 block, GoLoco inh red, KDM4E inh, NPSR antag)
COCCn1c(Sc2ccc(C)cc2)nc2c1c(=O)[nH]c(=O)n2C	ALDH1A1 block 12.6µM
O=C1CSC(c2ccccc2)N1Cc1ccccc1 (configuration not stated)	none (no result: ALDH1A1 block, GoLoco inh red, KDM4E inh, NPSR antag)
CCN(CC)S(=O)(=O)c1ccc(N2CCOCC2)c(NC(=O)c2ccc(F)cc2)c1	ALDH1A1 block inconclusive
Cc1nc2cnc(Oc3ccccc3)nc2n(Cc2cccs2)c1=O	ALDH1A1 block inconclusive (no result: KDM4E inh, NPSR antag)
COc1cccc(/C=N/NC(=S)Nc2cccc(S(=O)(=O)N(C)C)c2)c1	Sfp PPTase inh 10µM, NPSR antag inconclusive (no result: ALDH1A1 block)
COc1ccc2[nH]c(=O)c(CN(Cc3ccco3)Cc3nnnn3Cc3ccccc3)cc2c1	ALDH1A1 block inconclusive, Sfp PPTase inh 56µM, KDM4E inh inconclusive, NPSR antag inconclusive
CCOCCCn1c(=S)[nH]c2cc(C(=O)N3CCOCC3)ccc2c1=O	Sfp PPTase inh 79.4µM
O=C(/C=C/c1ccoc1)c1ccccc1O	ALDH1A1 block inconclusive
CCN(CC)C(=O)Cn1c(=O)n(CC(=O)N2CCCCC2)c(=O)c2sccc21	none (no result: FBPA coupling cs, ALDH1A1 block, GoLoco inh red, KDM4E inh, NPSR antag)
O=c1cc(CN2CCN(S(=O)(=O)c3ccccc3[N+](=O)[O-])CC2)nc2sccn12	none
O=C(NC(=S)Nc1ccc(N2CCCCC2)cc1)c1ccc2c(c1)OCCO2	ALDH1A1 block 10µM
COc1ccc(/C=N/NC(=S)Nc2cccc(C(=O)O)c2)cc1OC	none
O=C1/C(=C/c2ccccn2)SC(=S)N1N1CCOCC1	ALDH1A1 block 4.5µM, Sfp PPTase inh inconclusive
COc1ccc(Nc2cc(C)c3c(O)cccc3n2)cc1	FBPA coupling cs -30, Sfp PPTase inh inconclusive (no result: ALDH1A1 block)
CC1(C)CC(=O)C=C(NCCO)C1	none
CCOc1cccc(-c2nnc3sc(C4CCCCC4)nn23)c1	ALDH1A1 block 25µM, Sfp PPTase inh inconclusive, NPSR antag inconclusive
CCOc1cccc2sc(N(CCCN(C)C)C(=O)c3ccc(S(=O)(=O)N(C)c4ccccc4)cc3)nc12	Sfp PPTase inh inconclusive, NPSR antag 10µM
Oc1c(C(c2cccs2)N2CCN(c3ccccc3)CC2)ccc2cccnc12 (configuration not stated)	ALDH1A1 block 2µM, Sfp PPTase inh 40µM, KDM4E inh 7.9µM, NPSR antag 16µM
O=c1cc(-c2ccccc2)oc2c(O)c(O)ccc12	ALDH1A1 block 4µM, KDM4E inh 7.9µM (no result: NPSR antag)
O=C(N/N=C/c1ccc(O)cc1O)/C(=C/c1ccccc1)CCO	KDM4E inh 15.8µM
O=C(NC(=S)Nc1ccc(Cc2ccncc2)cc1)c1ccc(F)cc1	ALDH1A1 block 20µM, Sfp PPTase inh 50.1µM
CCOC(=O)C1=C(N)N2C(=O)CSC2=C(C(=O)OC)C1	ALDH1A1 block inconclusive, Sfp PPTase inh 56µM, KDM4E inh inconclusive (no result: GoLoco inh red)
CC(C)n1c(N2CCN(CC(=O)NCc3cccs3)CC2)nc2ccccc21	ALDH1A1 block 10µM
NNC(=O)c1sccc1OCc1ccc(Cl)cc1	ALDH1A1 block 2.24µM
CC(=O)N1C=Cc2c(c(C)c3c([nH]c4ccccc43)c2C)C1	Sfp PPTase inh inconclusive (no result: ALDH1A1 block)
CC1=C(C#N)C(c2cccnc2)C2=C(N1)c1ccccc1C2=O (configuration not stated)	KDM4E inh inconclusive
CC(C)C[C@@H](NC(=O)[C@@H](Cc1ccccc1)NC(=O)c1cnccn1)B(O)O	none (no result: FBPA coupling cs, ALDH1A1 block, GoLoco inh red, KDM4E inh, NPSR antag)
O=C(c1ccc(-n2c(SCc3cccc(F)c3)nc3ccccc3c2=O)cc1)N1CCOCC1	ALDH1A1 block 0.32µM
C/C(=N\NC(=O)CNc1ccc(F)cc1)c1cc2ccccc2o1	ALDH1A1 block 11µM
COc1ccc(/C=C/C(=O)c2ccc(C(=O)/C=C/c3ccc(OC)c(OC)c3)cc2)cc1OC	none (no result: ALDH1A1 block, GoLoco inh red, KDM4E inh, NPSR antag)
Cc1ccc(-n2c(-c3ccc(Br)cc3)c[n+]3c2CCc2ccc4cccnc4c2-3)cc1	KDM4E inh inconclusive, NPSR antag 10µM (no result: FBPA coupling cs)
Cc1cccc(Nc2nc(C)cc(C)c2C#N)c1	none (no result: ALDH1A1 block, GoLoco inh red, KDM4E inh, NPSR antag)
O=C1OC(Nc2ccc3c(c2)OCO3)c2ccccc21 (configuration not stated)	Sfp PPTase inh 56µM, KDM4E inh inconclusive
CSc1ccccc1OCc1cc(C(=O)N2CCC[C@H]2C(N)=O)no1	none (no result: ALDH1A1 block, GoLoco inh red, KDM4E inh, NPSR antag)
COc1ccc(CN(C(=O)c2cc(=O)c3cc(C)cc(C)c3o2)C2CCS(=O)(=O)C2)cc1 (configuration not stated)	none (no result: ALDH1A1 block)
O=C(Cc1nc(-c2ccc([N+](=O)[O-])cc2)cs1)Nc1ccccc1	ALDH1A1 block 8.9µM
CN(C)CCCN(C(=O)c1sc2ccccc2c1Cl)c1nc2c(F)cccc2s1	Sfp PPTase inh 50µM
CC[C@@H](C)C(NC(=O)OC(C)(C)C)c1cn([C@@H](CCC(=O)OC(C)(C)C)C(=O)N2CCN(C(=O)OC(C)(C)C)CC2)nn1 (some centres not stated)	none
COc1cccc(/C=N/NC(=O)c2ccc(N3CCCC3=O)cc2)c1	none (no result: ALDH1A1 block, GoLoco inh red, KDM4E inh, NPSR antag)
CC1CCCCN1C(=O)CSc1nc2ccsc2c(=O)n1Cc1ccccn1 (configuration not stated)	ALDH1A1 block 15.8µM
C/C(Cn1cnc([N+](=O)[O-])n1)=N\NC(=O)c1ccc(Br)cc1	ALDH1A1 block 14µM, Sfp PPTase inh inconclusive
c1ccc2c(CSCCc3ccncc3)cccc2c1	ALDH1A1 block inconclusive, Sfp PPTase inh 50µM, NPSR antag inconclusive
S=C1NCN(C2CCCCC2)CN1c1ccccc1	none
O=C(Nc1ccc(Cl)cc1C(F)(F)F)C(Sc1nnc(-c2cccs2)o1)c1ccccc1 (configuration not stated)	ALDH1A1 block 2.82µM, Sfp PPTase inh inconclusive (no result: GoLoco inh red)
O=c1cc(-c2ccccc2O)oc2ccc3ccccc3c12	none (no result: NPSR antag)
CC1=C([N+](=O)[O-])C(c2ccccc2C(F)(F)F)NC(=O)N1C (configuration not stated)	none (no result: ALDH1A1 block)
COC(=O)c1c(NC(=O)C2CCCO2)sc2c1CCC2 (configuration not stated)	ALDH1A1 block 14µM, KDM4E inh inconclusive
N#C/C(C(=O)N1CCOCC1)=c1/s/c(=C\c2ccccn2)c(=O)n1-c1ccccc1	none
Cc1ccc(Cn2ccc(NC(=O)c3noc4c3CCc3ccccc3-4)n2)cc1	Sfp PPTase inh 16µM
Cc1[nH]nc(N=CC2=C(O)CC(C)(C)CC2=O)c1-c1ccc(Cl)cc1	ALDH1A1 block 14µM, NPSR antag inconclusive
COc1ccccc1C(CNc1nc(C(F)(F)F)nc2ccccc12)N(C)C (configuration not stated)	none (no result: ALDH1A1 block, GoLoco inh red, KDM4E inh, NPSR antag)
